Measurements: the supplement of paper PMC6555819

The sequences below were run on PXR homodimer (NR concentration 270 nM) (assay: PBM binding z-score (relative to random genomic background probes); higher = stronger binding; sequences stand for … in GC…GCGATTGACAGCGTAGAATGAAGG).
Procedure, shortened: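 Custom Agilent 4×180K protein-binding microarrays carried double-stranded probes. Their 34-nt variable regions held direct-repeat seeds, single-nucleotide variants, half-site ablations and random human genomic background sequences. Arrays were incubated 1 h with ligand-free nuclear receptor dimers in PBS pH 7.4, 2% milk, 0.02% Triton X-100, 1 mM DTT, 0.2 mg/mL BSA and 0.4 mg/ml salmon testes DNA. Antibodies against each partner (one per run) detected binding, and scanned fluorescence was regression-normalized. Binding z-scores use random background probes as reference.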

| Sequence | PBM binding z-score |
| --- | --- |
| ATATGTAGGTTATAGGGTCATTCAGTTTGCGCAT | 8.92 |
| ATCTCTAAGTAACAAGTTCAGTGAAAGAGAGGAC | 1.97 |
| AGTGAAAGTTCATCTAGGTAACGTAAGATATGCT | 6.78 |
| TCTAGTAGATCAATAGAGGTTAAGAAAGTGCGCT | 0.411 |
| CCTACTGGGCCAAGGTTATTGATCAGTCAAAGCA | -0.133 |
| ATATGTAGGTTAATGGTCATTCAGGTTGGTTCGC | 0.787 |
| GATACAGGGTCAGCTAGAGGCCAGTGTATGGAAA | 0.17 |
| TAGCCTAGGTCAGGTCGGGCCAGTATACGCTATA | -0.668 |
| GCCTGTAGATCAAGGTTAAGAAAGACTAAGCTAA | -0.503 |
| CCTATTAGTTAACCATAAGGGCAACCGAAGCTCG | 0.723 |
| TAGCCTAGGTCAGATCGGGCCAGAATACGCTATA | -0.549 |
| CCTGCTAGGTCATGGTCAGATAATCTACAGTATG | -0.264 |
| AGACTGAGGTTAAGATCAGGGAAACAGAATACAT | 0.258 |
| GGAACGAGGGCATTCGAGTTGGTAGCATGGCGAT | 0.354 |
| TTACCAAGATGAGCTGAGGTCGTTGATCCAACTC | 0.628 |
| TCGGCTAGGTCAGTTGGTCAGCTAACGAGCTGCC | -0.113 |
| TCTTGTAGATCAAGCCGGTTAAGAAAGCCTGAGT | 0.0295 |
